Experimental data as given in PubChem BioAssay (Tox21).
Records with an inconclusive call do not appear. Calls of active or inactive are those of the source. Unless noted, calls follow the shape of the dose curve; as a rule, active = well fitted curve in the direction sought with a large enough effect in the repeat runs; inconclusive = weak or mixed curves; inactive = no such curve, though single readings can be large; an effect the other way counts as inactive or inconclusive.

Key:
[1] = qHTS assay to identify aromatase inhibitors - cell viability counter screen (AID 743084);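 also: cells stimulated with testosterone during compound exposure; nearly all actives have a fitted effect of over 55% in size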
[2] = target: Aryl hydrocarbon receptor (Homo sapiens) (UniProt P35869); test: qHTS assay to identify small molecule that activate the aryl hydrocarbon receptor (AhR) signaling pathway (AID 743085);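 also: HG2L7.5c1 human HepG2 liver cells with stably integrated DRE-driven firefly reporter; series mostly up to about 70 µM; nearly all actives have a fitted effect of over 15% in size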
Chain of Aryl hydrocarbon receptor (Homo sapiens) (P35869 whole entry, looked up): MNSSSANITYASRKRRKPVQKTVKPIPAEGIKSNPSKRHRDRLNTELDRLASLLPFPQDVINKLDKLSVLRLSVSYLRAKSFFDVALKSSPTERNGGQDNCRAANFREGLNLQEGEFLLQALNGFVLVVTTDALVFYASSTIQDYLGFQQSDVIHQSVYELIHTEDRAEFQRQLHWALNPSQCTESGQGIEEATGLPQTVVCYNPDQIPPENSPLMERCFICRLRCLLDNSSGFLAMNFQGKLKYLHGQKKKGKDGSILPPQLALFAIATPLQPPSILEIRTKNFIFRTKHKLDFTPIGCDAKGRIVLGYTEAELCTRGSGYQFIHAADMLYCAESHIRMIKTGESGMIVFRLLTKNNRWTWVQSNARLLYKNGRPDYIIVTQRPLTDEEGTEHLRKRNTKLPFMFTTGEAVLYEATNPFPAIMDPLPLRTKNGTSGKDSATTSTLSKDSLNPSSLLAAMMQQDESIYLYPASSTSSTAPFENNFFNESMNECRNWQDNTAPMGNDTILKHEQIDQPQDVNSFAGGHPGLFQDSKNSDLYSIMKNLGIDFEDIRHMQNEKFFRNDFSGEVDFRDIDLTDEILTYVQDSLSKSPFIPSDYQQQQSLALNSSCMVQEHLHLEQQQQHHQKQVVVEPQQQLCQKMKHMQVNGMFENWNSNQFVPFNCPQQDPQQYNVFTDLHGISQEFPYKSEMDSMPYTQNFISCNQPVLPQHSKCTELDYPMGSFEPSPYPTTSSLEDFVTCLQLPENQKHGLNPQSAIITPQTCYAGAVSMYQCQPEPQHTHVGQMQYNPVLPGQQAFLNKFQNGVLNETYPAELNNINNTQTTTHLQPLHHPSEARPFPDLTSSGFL
Summary of the method: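 Cell line HG2L7.5c1 (human hepatoma, 20× DRE-luc). Plated, 5 h 37C, compound/DMSO added, 24 h 37C. CellTiter-Fluor 30 min 37C → fluorescence; then ONE-Glo 30 min RT → luminescence.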

[3] = qHTS assay to identify small molecule that activate the aryl hydrocarbon receptor (AhR) signaling pathway - cell viability counter screen (AID 743086);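 also: HepG2 liver cells carrying the AhR DRE luciferase reporter; series mostly up to about 70 µM; nearly all actives have a fitted effect of over 45% in size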
Summary of the method: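 HepG2-AhR-luc (HG2L7.5c1) cells, 4000/well, treated 24 h at 37 C with compound; viability measured as CellTiter-Fluor fluorescence after 30 min in the same wells as the luciferase read.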

[4] = target: Peroxisome proliferator-activated receptor gamma (Homo sapiens) (UniProt P37231); test: qHTS assay to identify small molecule agonists of the peroxisome proliferator-activated receptor gamma (PPARg) signaling pathway (AID 743094; active = well fitted activation curve with a large enough effect in the signal ratio in the repeat runs, not every such curve was filed as active; the % refers to the signal ratio)
Chain of Peroxisome proliferator-activated receptor gamma (Homo sapiens) (P37231 whole entry, looked up): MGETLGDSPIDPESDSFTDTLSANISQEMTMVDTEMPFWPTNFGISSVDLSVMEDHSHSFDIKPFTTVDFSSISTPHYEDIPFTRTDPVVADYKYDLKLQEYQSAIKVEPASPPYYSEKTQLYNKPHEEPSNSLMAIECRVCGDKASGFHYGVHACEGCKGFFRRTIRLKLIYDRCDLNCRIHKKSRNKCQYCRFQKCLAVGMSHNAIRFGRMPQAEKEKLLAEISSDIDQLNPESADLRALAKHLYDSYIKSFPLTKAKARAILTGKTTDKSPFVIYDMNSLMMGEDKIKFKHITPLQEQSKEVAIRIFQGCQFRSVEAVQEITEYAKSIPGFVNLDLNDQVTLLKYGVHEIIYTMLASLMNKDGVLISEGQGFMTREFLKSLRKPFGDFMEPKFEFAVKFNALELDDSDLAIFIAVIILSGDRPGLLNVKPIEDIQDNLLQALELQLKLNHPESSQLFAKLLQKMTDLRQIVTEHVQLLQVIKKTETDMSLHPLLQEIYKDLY
Summary of the method: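 Beta-lactamase FRET fluorescence was the read-out after a 1 h room-temperature substrate step, following 17 h compound treatment at 37C of HEK293H cells expressing a UAS-driven bla reporter responsive to PPARg.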

[5] = target: Peroxisome proliferator-activated receptor gamma (Homo sapiens) (UniProt P37231); test: qHTS assay to identify small molecule antagonists of the peroxisome proliferator-activated receptor gamma (PPARg) signaling pathway (AID 743191; calls by dose curve; also: series mostly up to about 63 µM; nearly all actives have a fitted effect of over 30% in size)
Summary of the method: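 GeneBLAzer PPARg UAS-bla HEK293H cells, 5 h post-plating, exposed to compounds 17 h at 37C. LiveBLAzer B/G FRET substrate added for 1 h at room temperature; beta-lactamase reporter read by fluorescence intensity.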

[6] = qHTS assay to identify small molecule antagonists of the peroxisome proliferator-activated receptor gamma (PPARg) signaling pathway - cell viability counter screen (AID 743194); also: nearly all actives have a fitted effect of over 55% in size
Summary of the method: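 Cytotoxicity counter screen in PPARg-bla HEK293H cells, same wells as reporter assay. Compounds plus 50 nM rosiglitazone (final) for 17 h at 37 C, then viability read by CellTiter-Glo luminescence.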

[7] = qHTS assay for small molecule agonists of the antioxidant response element (ARE) signaling pathway (AID 743202; active = well fitted activation curve with a large enough effect in the signal ratio in the repeat runs, not every such curve was filed as active; the % refers to the signal ratio)
Summary of the method: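 Agonist mode reporter screen: HepG2 cells with ARE-controlled beta-lactamase are incubated with test compounds for 16 h at 37 C, and beta-lactamase activity is measured as fluorescence of cleaved B/G FRET substrate.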

[8] = qHTS assay for small molecule agonists of the antioxidant response element (ARE) signaling pathway - cell viability counter screen (AID 743203; calls by dose curve; also: nearly all actives have a fitted effect of over 55% in size)
Summary of the method: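 HepG2 cells carrying ARE-driven beta-lactamase; 2,000 cells/well; 5 hrs plating; compound pinned from DMSO; 16 hrs 37C/5% CO2; CellTiter-Glo added; 30 min RT; luminescence.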

[9] = qHTS assay for small molecule activators of the heat shock response signaling pathway - cell viability counter screen (AID 743209); also: nearly all actives have a fitted effect of over 50% in size
Summary of the method: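 Luminescence from CellTiter-Glo, added after the beta-lactamase FRET read, gave the viability signal. Cells were HSE-bla HeLa treated with DMSO-dissolved compounds for 5 h at 37 C following overnight plating.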

[10] = qHTS assay for small molecule activators of the heat shock response signaling pathway (AID 743210; active = well fitted activation curve with a large enough effect in the signal ratio in the repeat runs, with a control signal flat, not every such curve was filed as active; the % refers to the signal ratio;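 also: HeLa cells with beta-lactamase reporter driven by heat shock elements; series mostly up to about 63 µM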)
Summary of the method: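 Quantitative high-throughput format using an engineered HeLa line in which heat shock response elements drive beta-lactamase; after 5 h with compound, cells received a B/G FRET substrate and fluorescence was read.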

[11] = qHTS assay to identify small molecule agonists of the peroxisome proliferator-activated receptor delta (PPARd) signaling pathway - cell viability counter screen (AID 743211); also: nearly all actives have a fitted effect of over 55% in size
Summary of the method: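 HEK293H PPARd-bla, 3000 cells/well; 5 h preincubation 37C/5% CO2; cpd in DMSO, 17 h 37C; B/G FRET substrate 2 h RT; CellTiter-Glo 30 min RT, luminescence.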

[12] = target: Peroxisome proliferator-activated receptor delta (Homo sapiens) (UniProt Q03181); test: qHTS assay to identify small molecule agonists of the peroxisome proliferator-activated receptor delta (PPARd) signaling pathway (AID 743212; calls by dose curve)
Chain of Peroxisome proliferator-activated receptor delta (Homo sapiens) (Q03181 whole entry, looked up): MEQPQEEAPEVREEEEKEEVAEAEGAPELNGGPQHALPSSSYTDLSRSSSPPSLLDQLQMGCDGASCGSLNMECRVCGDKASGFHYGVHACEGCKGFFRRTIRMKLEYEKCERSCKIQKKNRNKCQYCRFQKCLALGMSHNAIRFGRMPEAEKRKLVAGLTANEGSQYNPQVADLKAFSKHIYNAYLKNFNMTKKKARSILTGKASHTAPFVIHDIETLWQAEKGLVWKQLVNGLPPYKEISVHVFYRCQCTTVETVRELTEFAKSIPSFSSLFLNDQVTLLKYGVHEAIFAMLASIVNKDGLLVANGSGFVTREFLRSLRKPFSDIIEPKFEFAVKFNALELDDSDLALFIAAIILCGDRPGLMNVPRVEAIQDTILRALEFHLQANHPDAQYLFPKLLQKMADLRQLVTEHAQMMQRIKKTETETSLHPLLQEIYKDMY
Summary of the method: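 Quantitative high-throughput agonist screen in a HEK293H beta-lactamase reporter line under UAS control. Compounds in DMSO, at 37 C. Fluorescence read after 2 h with FRET substrate at room temperature.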

[13] = qHTS assay to identify small molecule antagonists of the peroxisome proliferator-activated receptor delta (PPARd) signaling pathway - cell viability counter screen (AID 743213); also: nearly all actives have a fitted effect of over 50% in size
Summary of the method: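 Same-well viability: cells pre-incubated 5 h, dosed with compound plus 300 nM L165041, kept 17 h at 37 C, FRET substrate 2 h RT, then CellTiter-Glo 30 min RT and luminescence.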

[14] = target: Peroxisome proliferator-activated receptor delta (Homo sapiens) (UniProt Q03181); test: qHTS assay to identify small molecule antagonists of the peroxisome proliferator-activated receptor delta (PPARd) signaling pathway (AID 743215; active = well fitted inhibition curve with a large enough effect in the signal ratio in the repeat runs, not every such curve was filed as active; the % refers to the signal ratio;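 also: cells stimulated with agonist L165041 at 300 nM final during compound exposure; series mostly up to about 62 µM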)
Summary of the method: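 Read-out is beta-lactamase FRET fluorescence, measured 2 h after substrate addition at room temperature. Beforehand, UAS-bla HEK293H cells carrying the PPARd reporter were exposed to compounds with L165041 at 300 nM final for 17 h at 37 C.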

[15] = target: Bile acid receptor (Homo sapiens) (UniProt Q96RI1); test: qHTS assay to identify small molecule antagonists of the farnesoid-X-receptor (FXR) signaling pathway (AID 743217; active = well fitted inhibition curve with a large enough effect in the signal ratio in the repeat runs, not every such curve was filed as active; the % refers to the signal ratio)
Chain of Bile acid receptor (Homo sapiens) (Q96RI1 whole entry, looked up): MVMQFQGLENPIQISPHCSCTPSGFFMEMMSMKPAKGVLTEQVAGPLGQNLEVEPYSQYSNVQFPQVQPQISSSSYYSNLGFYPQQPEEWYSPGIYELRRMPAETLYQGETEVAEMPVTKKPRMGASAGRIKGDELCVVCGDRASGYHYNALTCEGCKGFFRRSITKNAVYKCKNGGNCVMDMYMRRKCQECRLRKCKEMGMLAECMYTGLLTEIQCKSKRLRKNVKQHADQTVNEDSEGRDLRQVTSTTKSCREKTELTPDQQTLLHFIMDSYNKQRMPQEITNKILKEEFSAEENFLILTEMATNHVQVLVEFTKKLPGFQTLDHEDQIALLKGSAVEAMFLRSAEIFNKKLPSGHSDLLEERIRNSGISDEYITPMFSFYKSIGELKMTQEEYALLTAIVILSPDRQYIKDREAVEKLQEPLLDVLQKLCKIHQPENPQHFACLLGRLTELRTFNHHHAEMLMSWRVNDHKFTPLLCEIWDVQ
Summary of the method: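 HEK 293T FXR-UAS-bla, 5000 cells/well; compound + CDCA 50 uM final; 16 h, 37 °C; B/G FRET substrate 2 h RT; fluorescence.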

[16] = qHTS assay to identify small molecule agonists of the farnesoid-X-receptor (FXR) signaling pathway - cell viability counter screen (AID 743218); also: nearly all actives have a fitted effect of over 45% in size
Summary of the method: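 HEK 293T FXR-bla cells; 5 h pre-incubation, 16 h compound exposure at 37 C; LiveBLAzer substrate 2 h RT, then CellTiter-Glo 30 min RT, luminescence.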

[17] = target: Bile acid receptor (Homo sapiens) (UniProt Q96RI1); test: qHTS assay to identify small molecule agonists of the farnesoid-X-receptor (FXR) signaling pathway (AID 743220; active = well fitted activation curve with a large enough effect in the signal ratio in the repeat runs, not every such curve was filed as active; the % refers to the signal ratio)
Summary of the method: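 Beta-lactamase reporter under UAS control in GeneBLAzer FXR HEK 293T cells (5000/well) measured with LiveBLAzer FRET substrate after 2 h at room temperature. Compound exposure lasted 16 h at 37C.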

[18] = qHTS assay to identify small molecule antagonists of the farnesoid-X-receptor (FXR) signaling pathway - cell viability counter screen (AID 743221; active = well fitted cell-killing curve with a large enough effect in the repeat runs, not every such curve was filed as active; also: nearly all actives have a fitted effect of over 50% in size)
Summary of the method: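 Luminescence from CellTiter-Glo measures cytotoxicity in GeneBLAzer FXR-UAS-bla HEK 293T cells. Cells were exposed to compounds with 50 uM chenodeoxycholic acid (final) for 16 h at 37 C, in wells also used for the reporter readout.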

[19] = target: Vitamin D3 receptor (Homo sapiens) (UniProt P11473); test: qHTS assay to identify small molecule agonists of the vitamin D receptor (VDR) signaling pathway (AID 743222; calls by dose curve)
Chain of Vitamin D3 receptor (Homo sapiens) (P11473 whole entry, looked up): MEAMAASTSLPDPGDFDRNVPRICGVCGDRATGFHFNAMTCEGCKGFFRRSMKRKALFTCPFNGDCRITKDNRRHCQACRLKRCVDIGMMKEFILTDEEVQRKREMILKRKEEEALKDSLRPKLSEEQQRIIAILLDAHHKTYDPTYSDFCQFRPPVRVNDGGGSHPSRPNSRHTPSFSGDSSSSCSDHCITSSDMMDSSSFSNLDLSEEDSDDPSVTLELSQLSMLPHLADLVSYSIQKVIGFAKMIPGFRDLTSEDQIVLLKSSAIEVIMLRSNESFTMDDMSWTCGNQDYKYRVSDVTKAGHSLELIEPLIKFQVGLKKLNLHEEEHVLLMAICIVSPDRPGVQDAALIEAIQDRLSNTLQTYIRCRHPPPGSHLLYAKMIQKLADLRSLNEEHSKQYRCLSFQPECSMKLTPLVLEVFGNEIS
Summary of the method: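 VDR-bla cells, 2,000/well; 4 h preincubation 37C; cpd (DMSO) 16 h; LiveBLAzer B/G substrate 2 h RT; fluorescence intensity read.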

[20] = target: Vitamin D3 receptor (Homo sapiens) (UniProt P11473); test: qHTS assay to identify small molecule antagonists of the vitamin D receptor (VDR) signaling pathway (AID 743223; active = well fitted inhibition curve with a large enough effect in the signal ratio in the repeat runs, not every such curve was filed as active; the % refers to the signal ratio)
Summary of the method: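 Antagonist mode uses 1alpha,25-dihydroxyvitamin D3 at 3 nM final as stimulus. VDR-bla cells receive compounds in DMSO, incubate 16 h at 37C, then a beta-lactamase FRET substrate for 2 h at room temperature before fluorescence measurement.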

Measured: Potency

CC(C)CCOC(=O)CC(C)C
not listed: [19] | [20]
inactive: all other assays above

CCCCCCCCCCCl
inactive: all assays above

COc1cccc(OC)c1
not listed: [19]
inactive: all other assays above

COC(=O)CCCCCCCCC(=O)OC
not listed: [15]
inactive: all other assays above

CC1=CC(=O)CCC1
not listed: [14] | [15] | [17] | [19] | [20]
inactive: all other assays above

CCN(CC)C(=O)c1ccc(O)c(OC)c1
not listed: [15] | [17] | [20]
inactive: all other assays above

CCCCNc1ccccc1
inactive: all assays above
